# PubChem BioAssay AID583 (Sanford-Burnham Center for Chemical Genomics, 2007)
# Several values for one entry are separate records, joined by “and”; a condition that tells them apart may be missing. Equal values may be shown once. The whole screen tested about 140,000 compounds, of which about 80 (0.06%) were called active. Only a selection was taken, and actives are over-represented in it overall. Unmarked numbers belong to inactive results. No stated cut-off is given here; in the data, active means displacement above about 50%; inactive means the rest.
# Target: Heat shock 70 kDa protein 1A (Homo sapiens) (UniProt P0DMV8)
# Test: Hsp70 inhibitors, probe displacement, primary screen, biochemical, fluorescence polarization (AID 583);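 further: plate controls were vehicle for no effect and reference ligand for full effect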
# Details: mP, at 20 µM, stronger effect = higher value
# Sequence of Heat shock 70 kDa protein 1A (Homo sapiens) (P0DMV8 whole entry, looked up): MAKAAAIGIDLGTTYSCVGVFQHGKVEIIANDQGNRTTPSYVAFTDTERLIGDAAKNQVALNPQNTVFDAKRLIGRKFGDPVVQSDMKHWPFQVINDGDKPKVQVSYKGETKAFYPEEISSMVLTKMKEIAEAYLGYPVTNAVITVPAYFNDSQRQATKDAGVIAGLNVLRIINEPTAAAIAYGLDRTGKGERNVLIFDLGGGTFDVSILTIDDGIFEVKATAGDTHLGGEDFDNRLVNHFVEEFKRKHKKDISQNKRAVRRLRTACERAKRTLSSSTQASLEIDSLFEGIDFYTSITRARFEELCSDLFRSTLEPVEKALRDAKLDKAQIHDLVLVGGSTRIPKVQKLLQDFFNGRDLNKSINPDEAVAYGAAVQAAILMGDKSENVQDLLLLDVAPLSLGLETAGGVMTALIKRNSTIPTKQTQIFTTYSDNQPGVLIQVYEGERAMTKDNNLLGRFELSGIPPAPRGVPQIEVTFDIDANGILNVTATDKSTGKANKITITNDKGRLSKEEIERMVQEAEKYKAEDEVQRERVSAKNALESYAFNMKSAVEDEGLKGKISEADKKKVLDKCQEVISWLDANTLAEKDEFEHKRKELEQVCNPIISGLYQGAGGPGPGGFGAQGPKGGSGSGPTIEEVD
row,SMILES,displacement
1,O=C1NC(=S)N(c2ccc(F)cc2)C(=O)/C1=C/c1ccc(Br)o1,68.7% (active)
2,COc1ccccc1N1CCN(Cc2ccccc2F)CC1,-0.6%
3,CN1C(=O)C(=Cc2cccn2-c2cccc([N+](=O)[O-])c2)C(=O)N(C)C1=O,-8.6%
4,C#CCNc1ccncc1S(=O)(=O)NC(=O)NC(C)C,5.1%
5,CN1C(=O)NC(=O)/C(=C/c2ccc(I)o2)C1=O,9.4%
6,C=CCN1C(=O)/C(=C\c2cccs2)C(=O)NC1=S,2.1%
7,O=C1NC(=O)N(c2ccc(Cl)cc2)C(=O)/C1=C/c1ccc(Br)o1,-0.1%
8,COC(=O)C[C@]1(C(=O)OC)CN(C#N)N(c2ccc(Cl)cc2)C12c1ccccc1-c1ccccc12,10.7%
9,COc1ccc(CN2C(=O)NC(=O)/C(=C\c3ccoc3)C2=O)cc1,-10%
10,CCOc1ccc(N2C(=O)/C(=C/c3ccco3)C(=O)NC2=S)cc1,92% (active)
11,O=C1CN=C(c2cccs2)c2c(sc3c2CCCC3)N1,0.2%
12,CCN1C(=O)/C(=C/c2ccoc2)C(=O)NC1=S,73.6% (active)
13,COc1cc(/C=N/n2cnnc2)ccc1OC(=O)N(C)C,0.2%
14,CC(C)c1ccc(N2C(=O)NC(=O)/C(=C/c3ccco3)C2=O)cc1,-1.4%
15,O=C1NC(=S)N(c2cccc(Br)c2)C(=O)/C1=C/C=C/c1ccccc1,-13.2%
16,C=CCN1C(=O)NC(=O)C(=Cc2cccn2C)C1=O,0.2%
17,CC(C)(C)c1ccc(OCCOc2ccccc2C=C2C(=O)NC(=O)NC2=O)cc1,-4.4%
18,O=C1NC(=S)N(c2cccc(Br)c2)C(=O)/C1=C/c1cccs1,-3%
19,O=C1NC(=S)N(c2cccc(Br)c2)C(=O)/C1=C/c1ccco1,95.8% (active)
20,CN1C(=O)C(C2c3ccccc3C(=O)N2Cc2ccccc2)C(=O)N(C)C1=O (stereo not given),-7%
21,CN(C)c1ccc(C=C2C(=O)NC(=S)N(c3ccccc3F)C2=O)cc1,-0.7%
22,CCc1nc2ccccc2c(=O)n1-c1ccc2ccccc2c1,0.4%
23,CCOc1ccc2ccccc2c1/C=C1\C(=O)NC(=S)N(c2ccccc2)C1=O,3.3%
24,O=C1NC(=S)N(c2cccc(Cl)c2)C(=O)/C1=C/c1ccc(Cl)cc1,-2.1%
25,O=S(=O)(c1ccccc1)N1CC1c1ccccc1 (stereo not given),0.1%
26,CCOC(=O)C1C(=O)NC2(C)CC1c1cc(OC)ccc1O2 (stereo not given),7.2%
27,C=CCN1C(=O)/C(=C\c2cccn2-c2ccc([N+](=O)[O-])cc2)C(=O)NC1=S,20.3%
28,CCOc1ccc(N2C(=O)NC(=O)/C(=C\c3ccc(C)o3)C2=O)cc1,-5.2%

row,SMILES,displacement
1,O=C1NC(=S)N(c2ccccc2)C(=O)/C1=C/c1ccco1,83.4% (active)
2,CCOc1ccc(NC(=S)NC2CN3CCC2CC3)cc1 (stereo not given),-0.4%
3,CN1CCN(c2nccc3c2ncn3C)CC1,-5.2%
4,C=CCN1C(=O)/C(=C\c2cccn2-c2cccc([N+](=O)[O-])c2)C(=O)NC1=S,60.8% (active)
5,Cc1c(C(=O)N2CCC3(CC2)OCCO3)sc2ncnc(N(C)c3ccccc3)c12,0.4%
6,COc1ccc(N2C(=O)/C(=C/c3ccc(-c4cc(C(=O)O)ccc4Cl)o3)C(=O)NC2=S)cc1,5%
7,CCOc1ccc(N2C(=O)/C(=C/c3cc(Cl)ccc3O)C(=O)NC2=S)cc1,0.9%
8,c1ccc(CN2CCN(C3CCCCC3)CC2)cc1,-0.7%
9,CCOc1ccc(N2C(=O)/C(=C/c3ccc(C)o3)C(=O)NC2=S)cc1,-26.6%
10,CCC(=O)N1N=C2C3CCN(CC3)C2C1c1ccc([N+](=O)[O-])cc1 (stereo not given),-5.5%
11,CCC(C)N=Cc1c(O)n(-c2ccccc2)c(=O)[nH]c1=O (stereo not given),-0.1%
12,CCOC(=O)N1CCN(C(C)C(=O)c2c[nH]c3ccccc23)CC1 (stereo not given),-0.3%
13,CCOc1ccc(N2C(=O)/C(=C/c3ccc(C)cc3)C(=O)NC2=S)cc1,-3.1%
14,CCC1(Cc2ccccc2)C(=O)NC(=O)NC1=O,1.5%
15,c1cc(CN2CCN(C3C4CC5CC(C4)CC3C5)CC2)ccn1 (stereo not given),5.7%
16,CCOc1ccc(N2C(=O)/C(=C/c3ccc(Br)o3)C(=O)NC2=S)cc1,84.5% (active)
17,O=C1NC(=S)N(c2ccccc2F)C(=O)C1=Cc1ccco1,96.8% (active)
18,CN1C(=O)NC(=O)/C(=C/c2ccc(Br)o2)C1=O,2.1%
19,O=C1NC(=O)N(c2cccc(Br)c2)C(=O)/C1=C/c1ccco1,98.6% (active)
20,O=C1NC(=O)N(c2ccccc2)C(=O)/C1=C/c1ccoc1,-9.7%
21,Cc1cccnc1NC1=NCC(C)S1 (stereo not given),3.9%
22,Cc1cccc(N2C(=O)NC(=O)C(=Cc3ccco3)C2=O)c1,9.1%
23,Cn1cccc1/C=C1/C(=O)NC(=S)N(c2ccc(Cl)cc2)C1=O,36.4%
24,Cc1ccc(C=C2C(=O)NC(=S)N(c3ccccc3F)C2=O)s1,-0.4%
25,COc1ccc(N2C(=O)/C(=C/c3ccc(I)o3)C(=O)NC2=S)cc1,92% (active)
26,CCN1C(=O)/C(=C/c2cccn2C)C(=O)NC1=S,72.7% (active)
27,CC(C)C12CN3CCN(CC(C3)C1O)C2 (stereo not given),5.4% and 5.3%
